This is part of a sample that, as a whole, favours compounds with a hit. Of some 79,000 tested, about 15% had one in any assay. The source made the active and inactive calls. Rule as the data show it: active = growth inhibition above about 70%; inactive = the rest.
Tests used:
[1] = NCI Yeast Anticancer Drug Screen. Data for the rad50 strain (AID 155);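 also: 0% = growth of vehicle-only cultures of the same strain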; conditions: S. cerevisiae rad50 strain growth inhibition; at 50.0 µM; active compounds read high
In short: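 DNA repair mutant yeast, compound exposure, growth read-out; inhibition is taken relative to vehicle.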

[2] = NCI Yeast Anticancer Drug Screen. Data for the mec2-1 strain (AID 157); conditions: S. cerevisiae mec2-1 strain, at 50.0 µM, active compounds read high
In short: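 Cells of the genetically defined mec2-1 yeast strain are incubated with test compound. Inhibition of growth is calculated against vehicle-treated controls.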

[3] = NCI Yeast Anticancer Drug Screen. Data for the sgs1 mgt1 strain (AID 161);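 also: 0% = growth of cultures given vehicle only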; conditions: S. cerevisiae sgs1 mgt1 strain, at 50.0 µM, active compounds read high
In short: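 Genetically altered yeast, compound exposure, growth inhibition relative to vehicle.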

[4] = NCI Yeast Anticancer Drug Screen. Data for the cln2 rad14 strain (AID 165);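 also: 0% = growth equal to vehicle treated cultures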; conditions: S. cerevisiae cln2 rad14 strain, at 50.0 µM, active compounds read high
In short: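 The screen exposed genetically defined yeast (cln2 rad14) to test compounds and scored growth inhibition relative to vehicle-treated controls.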

[5] = NCI Yeast Anticancer Drug Screen. Data for the bub3 strain (AID 167); conditions: S. cerevisiae bub3 mutant strain, at 50.0 µM, active compounds read high
In short: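 In this screen, a yeast mutant lacking normal mitotic checkpoint function is challenged with compound. Relative growth versus vehicle gives the inhibition value.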

[6] = NCI Yeast Anticancer Drug Screen. Data for the mlh1 rad18 strain (AID 175); conditions: S. cerevisiae mlh1 rad18 strain growth inhibition; at 50.0 µM; active compounds read high
In short: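 Compound-treated yeast growth, normalised to vehicle controls. Strain bears defined DNA repair mutations.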

Measured: growth inhibition

CC(C)C(=O)Nc1ccc(Cl)c(Cl)c1
inactive: [1] 33.9% | [2] 6.35% | [3] 44.3% | [4] 41.2% | [5] -4.05% | [6] 58.1%

O=C(CCCCCCC(=O)C[N+]12CCC(CC1)C(O)C2)C[N+]12CCC(CC1)C(O)C2 (stereo not given)
inactive: [1] 39.1% | [2] 4.2% | [3] 21.1% | [4] 0.5% | [5] 3.6% | [6] 15.6%

CCCCCCCCCCCCSC1=CC(=O)C(SCCCCCCCCCCCC)=CC1=O
inactive: [1] -15.8% | [2] -6.55% | [3] -5.6% | [4] -13.2% | [5] -4.5% | [6] -34.1%

ClC1=C(Cl)C2(Cl)C=CC1(Cl)C2
inactive: [1] 4.05% | [2] -3.05% | [3] 4% | [4] -14.2% | [5] 1.9% | [6] 6.6%

S=C(Oc1ccccc1)Oc1ccc2ccccc2c1
inactive: [1] 9.7% | [2] -6.8% | [3] -9.7% | [4] -6.55% | [5] 15.3% | [6] -11.6%

COC1OCC(OS(C)(=O)=O)C(OS(C)(=O)=O)C1OS(C)(=O)=O (stereo not given)
inactive: [1] -22.5% | [2] -6.1% | [3] -26.1% | [4] -55.2% | [5] -1% | [6] -2.85%

Nc1ccc(N2CCN(c3ccc(N)cc3)CC2)cc1
inactive: [1] 12.2% | [2] -9.95% | [3] 16% | [4] 10.2% | [5] 12.3% | [6] 15.8%

O=C1C(=Cc2cccc(O)c2)N=C(c2ccccc2)N1n1c(-c2ccccc2)nc2ccccc2c1=O
inactive: [1] -14.3% | [2] 5.15% | [3] 25.8% | [4] 14.7% | [5] -1.75% | [6] 11.9%

O=C(O)c1cscc1-c1ccccc1
inactive: [1] 2.5% | [2] -0.05% | [3] -6.9% | [4] -19.9% | [5] -12.1% | [6] 3.6%

COCCOC(=O)c1ccccc1O
inactive: [1] 5.45% | [2] 13.8% | [3] 13.8% | [4] 2.95% | [5] -13.2% | [6] -1.25%

[N-]=[N+]=Nc1cc(=O)n(-c2ccccc2)c(=O)n1-c1ccccc1
inactive: [1] 9.5% | [2] 8.75% | [3] 13.3% | [4] 21.6% | [5] 10.3% | [6] 32.2%

CCC(C)C(C)(CO)CO (stereo not given)
inactive: [1] 1.5% | [2] -20.9% | [3] -3.7% | [4] 20.4% | [5] -14.3% | [6] 25.6%

Cn1cnc(=O)c2n[nH]nc21
inactive: [1] 3.95% | [2] 16.6% | [3] -1.1% | [4] -1.45% | [5] -11.4% | [6] 0.65%

CCOC(=O)Nn1c(C)nnc1CC#N
inactive: [1] -3.05% | [2] -2.4% | [3] -8.1% | [4] -16.8% | [5] 0.65% | [6] 18.7%

O=C1OC(=O)C2C1C1c3ccccc3C2(O)c2ccccc21 (stereo not given)
inactive: [1] -1.8% | [2] -17.9% | [3] 0.2% | [4] 2.95% | [5] 6.1% | [6] -0.6%

O=NSC(c1ccccc1)(c1ccccc1)c1ccccc1
inactive: [1] 1.65% | [2] -24.2% | [3] 1.6% | [4] -28.1% | [5] -9.25% | [6] 0%

COc1cc2c3c(c1OC)-c1cc4c(cc1CC3(C#N)N(C(=O)c1ccccc1)CC2)OCO4 (stereo not given)
inactive: [1] 3.5% | [2] 8.05% | [3] -29.2% | [4] -5.35% | [5] 15.1% | [6] 26.1%

Cc1cc(=O)oc2cc(OC(=O)Nc3ccc(F)c([N+](=O)[O-])c3)ccc12
inactive: [1] 7.85% | [2] 45.2% | [3] 27.1% | [4] -11.8% | [5] 53.9% | [6] 12.5%

O=C1c2ccccc2N2OC3(N4CCOCC4)CCCC3C12c1ccccc1 (stereo not given)
inactive: [1] 57.5% | [2] 21.9% | [3] 45.3% | [4] 25.9% | [5] 60% | [6] 48.5%

Cc1c(Cl)cccc1NC(=O)C(=O)C(C(=O)c1ccccc1-c1ccccc1)C1OC(=O)c2ccccc21 (stereo not given)
inactive: [1] -31.9% | [2] -44.5% | [3] -14.3% | [4] -41.8% | [5] 11.9% | [6] -23%

COc1c(CO)cc(C)cc1CO
inactive: [1] 4.15% | [2] -0.5% | [3] -6.95% | [4] 3.05% | [5] -0.7% | [6] 0.5%

O=C1S/C(=C2\C(=O)N(CN3CCCCC3)c3ccc(Br)cc32)C(=O)N1CN1CCCCC1
inactive: [1] 37.4% | [2] -2.9% | [3] 9.35% | [4] -2.05% | [5] -1.6% | [6] 22.2%

OC1CSCCCSCC(O)CSCCCSC1 (stereo not given)
inactive: [1] 1.7% | [2] 10.9% | [3] 3.4% | [4] -2.5% | [5] 0.2% | [6] 8%

Cn1c(=O)c2[nH]c([N+](=O)[O-])nc2n(C)c1=O
inactive: [1] 23.4% | [2] -10% | [3] -0.3% | [4] 13.6% | [5] -20.1% | [6] 25.8%

O=[N+]([O-])C(/C=N/Nc1ccccc1)/C=N/Nc1ccccc1
inactive: [1] -5.95% | [2] -8.3% | [3] -20.8% | [4] -6.55% | [5] -24.6% | [6] -10.9%

O=c1c2cc(S(=O)(=O)Nc3c(Cl)cccc3Cl)ccc2ncn1NS(=O)(=O)c1ccc2ccccc2c1
inactive: [1] -21.8% | [2] -8.6% | [3] -12.4% | [4] 10.4% | [5] -7.9% | [6] -3.75%

COc1ccc(-c2c3c(n(C4OC(COC(C)=O)C(OC(C)=O)C(OC(C)=O)C4OC(C)=O)c(=S)c2C#N)CC(C)(C)CC3=O)cc1 (stereo not given)
inactive: [1] -2.05% | [2] -0.8% | [3] 10.8% | [4] -9.35% | [5] -0.05% | [6] 8.9%

CC(C)N(CCn1c2c3ccccc3ccc2c2oc(=O)c3ccccc3c21)C(C)C
inactive: [1] 13.8% | [2] -23.7% | [3] -2.8% | [4] 12% | [5] -2.95% | [6] -8%

CSc1cnc(N)s1
inactive: [1] 14.6% | [2] 14.8% | [3] 3% | [4] -13.1% | [5] -2.45% | [6] 32.4%

CCCCOC(=O)c1c(C)c(C)cc(C)c1C
inactive: [1] 18.4% | [2] -7.1% | [3] 6.3% | [4] 12.5% | [5] 5.75% | [6] -9.95%

O=C(O)c1ccccc1/C=N/NC1=NCCCCN1
inactive: [1] -46.8% | [2] -23.4% | [3] -29.4% | [4] -9.65% | [5] -7.55% | [6] -33.1%

O=c1c2ccccc2oc2nc3ccc(Cl)cc3n12
inactive: [1] -6.3% | [2] -7.5% | [3] 0.45% | [4] -30.9% | [5] 10.6% | [6] -1.85%

CC1(C)CCc2cc3c(O)c(-c4ccccc4)c(=O)oc3cc2O1
inactive: [1] -9.45% | [2] 2.15% | [3] -0.65% | [4] -17.2% | [5] -5.75% | [6] 7.45%

Cc1cccc(C(=O)c2ccccc2)c1C(=O)O
inactive: [1] 10.7% | [2] 2.45% | [3] 4.55% | [4] 2.45% | [5] -9.25% | [6] 2.15%

CC(C)(C)OC(=O)C(C1NC(C(=O)O)C(C)(C)S1)N1C(=O)c2ccccc2C1=O (stereo not given)
inactive: [1] -29.8% | [2] -43% | [3] -53.7% | [4] -42.1% | [5] -56.4% | [6] -17.4%

CSC(=Nc1ccc(Br)cc1)NC(=O)c1cc([N+](=O)[O-])cc([N+](=O)[O-])c1
inactive: [1] -33% | [2] 3.4% | [3] 23.1% | [4] -58% | [5] 6.2% | [6] -18.8%

Cc1ccc(S(=O)(=O)/C(C#N)=C/n2c(=S)[nH]c3ccc([N+](=O)[O-])cc32)cc1
inactive: [1] -14.3% | [2] -21.1% | [3] -9.05% | [4] -3.25% | [5] -10.6% | [6] 3.3%

CCOC(=O)NC(NC(=O)OCC)c1ccc(Cl)cc1Cl
inactive: [1] -11.7% | [2] -4.55% | [3] -11.6% | [4] 5.9% | [5] 7.2% | [6] 7.8%

NC(=N\C1=NCCN1)/C(N)=N/C1=NCCN1
inactive: [1] -13.4% | [2] 5.35% | [3] -1.35% | [4] -29.5% | [5] -2.3% | [6] -13.2%

CC(=O)OC1CCC2(C)C(CCC3(C)C2CCC2C4C5OC(=O)C4(CCC5(C)C)CCC23C)C1(C)C (stereo not given)
inactive: [1] -13% | [2] -23.9% | [3] -17.1% | [4] -5.2% | [5] -33% | [6] 4.6%
